The record followed here is PubChem BioAssay (NCI).

The panel holds about 83,000 compounds, 20% with a hit somewhere; the sample as a whole holds those more often.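 Assay: single dose, 48 h. Readout: percent growth (0 = no net growth; negative = cell death). Active: <10.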 Unmarked numbers belong to inactive results. The source made the active and inactive calls.

The test system of one assay is HCC-2998 colon. Briefly: NCI-60 one-dose screen, 48 h (100 = growth as untreated, 0 = no growth, -100 = all killed). The settings on record: 10 µM unless noted.
For `Nc1nc(N)c2c(n1)NC1(C=C(O)c3ccccc31)C1=C(N2)c2ccccc2C1=O` (stereo not given), the growth was 109%.
On the same count and under the same terms, in the case of `COc1ccc(CCN2C(=O)/C(=C/c3ccc(C4Oc5ccccc5C5CC(c6cccc(OC)c6)=NN54)cc3)SC2=S)cc1` (stereo not given) it was 98.6%; in that of `O=C(Nc1ccc(N2CCNCC2)cc1)c1[nH]ncc1Nc1cc(Oc2ccccc2)ncn1`, -18.1% (active).
Still for that read-out and setting: then `O=C(CCc1nnc2sc(Cc3ccccc3Cl)nn12)c1nc2ncccc2[nH]1`, with 87.7%.
Take `O=NN(Cc1cccnc1)C(=O)NC1CCCCC1`: the growth is 107%.
`CN(C)/C=C1\SC(=Nc2ccc(Cl)cc2)NC1=O`: the growth was 104%.
`CCOC(=O)c1cc2c(n1Cc1ccccc1)-c1oncc1CCC2`: the growth was 87.5%.
Regarding `O=C(c1ccccc1)N(C(=S)NCCc1ccc(Cl)cc1)c1ccccc1`, the growth is 101%.
On to `COc1cccc(/C=C/C(=O)c2c(C)nc3ccccc3c2/C=C/c2ccccc2)c1OC`, for which the growth was 41.1%.
On to `CCOC(=O)c1cc2c(n1Cc1cccc(OC)c1)-c1oncc1CCC2`, for which the growth was 51.6%.
Take `CC/C=C\C[C@H](O)C/C=C1/C(=O)C=C[C@@H]1C/C=C\CCCC(=O)OCCS(=O)(=O)c1ccccc1`: the growth is 53.4%.
As to `COc1ccc(/C=C/C(=O)c2c(C)nc3ccccc3c2/C=C/c2ccccc2)cc1O`, the growth was 82.4%.
Take `COc1ccc(-c2nc(N3CCN(C(=O)C4CCCCC4)CC3)c3c4c(sc3n2)CCCC4)cc1`: the growth is 53.2%.
Still for that read-out and setting: then `O=c1oc2ccc(F)cc2c(=O)n1-c1ccc(Cl)cc1F`, with 9.7% (active); and `COc1cc(C(=O)Nc2ccc(-c3nc4ccccc4[nH]3)cc2)cc(OC)c1OC`, with 57.6%.
For `O=c1oc2ccc(Cl)cc2c(=O)n1-c1ccc(I)cc1F`, the growth is 16.2%.
In the case of `CCC1=C[C@@H]2CN(C1)Cc1c([nH]c3ccccc13)[C@@](C(=O)OC)(c1cc3c(cc1OC)N(C)[C@H]1[C@@](O)(C(=O)OC)[C@H](OC(C)=O)[C@]4(CC)[C@@H]5C[C@@H]5CN5CC[C@]31[C@@H]54)C2`, the growth is -13.1% (active).
For `O=c1oc2ccc(F)cc2c(=O)n1-c1ccc(I)cc1F`, the growth was 14.6%.
Regarding `COc1ccc(C2C3=C(COC3=O)N(CCO)c3cc4c(cc32)CCC4)cc1OC` (stereo not given), the growth is -0.413% (active).
Take `O=c1oc2ccc(I)cc2c(=O)n1-c1ccc(Cl)cc1F`: the growth was 16.9%.
Same read-out and setting: then `O=C1OC(c2ccccc2)(c2ccccc2)c2ccsc21`, with 127%; and `O=c1oc2ccc(-c3ccc(F)cc3F)cc2c(=O)n1-c1cccc(C(F)(F)F)c1`, with 22.9%; and `Cn1nc(C(C)(C)C)cc1NC(=O)Cc1ccc(/C=C2\C(=O)Nc3ccccc32)cc1`, with 96.3%.
As for `Cc1ccc(Nc2nc(N)c3ccccc3n2)cc1Cl`, the growth is 51.6%.
Consider `O=C(c1ccccc1)N(CCc1ccc(Cl)cc1)C(=S)N(C(=O)c1ccccc1)c1ccccc1`, for which the growth is 105%.
Regarding `O=C(COc1cc(O)c2c(=O)cc(-c3ccccc3)oc2c1)Nc1ccccc1`, the growth was 99.7%.
Regarding `O=C1c2cc(I)ccc2Oc2cc([N+](=O)[O-])ccc2N1c1ccc(Cl)cc1F`, the growth was 102%.
Turning to `Nc1ccc(-c2nn3c(CCC(=O)c4nc5ncccc5[nH]4)nnc3s2)c(O)c1`, the growth is 69.4%.
Same read-out and setting: then `COc1c(B(O)O)cccc1-c1nc2ccc3[nH]ncc3c2c2c1C1CCC2C1` (stereo not given), with 110%; and `Oc1c(CN2CCN(c3ccccc3F)CC2)cc(Br)c2cccnc12`, with 30.7%; and `O=C(Nc1ccc(F)cc1F)c1cc(Br)ccc1O`, with 13.5%.
For the compound `O=C(Nc1ccc(N2CCNCC2)cn1)c1[nH]ncc1Nc1ncnc2sccc12`, the growth was 52.6%.
On to `O=C1c2ccc3c4c(ccc(c24)C(=O)N1CCCCO)C(=O)N(CCCCO)C3=O`, for which the growth is 97.2%.
`CC[C@]1(O)C[C@@H]2CN(CCc3c([nH]c4ccccc34)[C@@](C(=O)OC)(c3cc4c(cc3OC)N(C)[C@H]3[C@@](O)(C(=O)OC)[C@H](OC(=O)CCCBr)[C@]5(CC)C=CCN6CC[C@]43[C@@H]65)C2)C1`: the growth is 9.27% (active).
Consider `Nc1ncnc(N)c1NC(=O)c1ccc(OCc2ccccc2)cc1`, for which the growth was 115%.
For `O=c1oc2ccc(Cl)cc2c(=O)n1-c1ccc(F)cc1F`, the growth was 34%.

In the next assay the test system is KM12 colon. The description is as above. The settings on record: 10 µM unless noted.
With `Nc1nc(N)c2c(n1)NC1(C=C(O)c3ccccc31)C1=C(N2)c2ccccc2C1=O` (stereo not given), the growth was 109%.
Take `COc1ccc(CCN2C(=O)/C(=C/c3ccc(C4Oc5ccccc5C5CC(c6cccc(OC)c6)=NN54)cc3)SC2=S)cc1` (stereo not given): the growth was 105%.
With `O=C(Nc1ccc(N2CCNCC2)cc1)c1[nH]ncc1Nc1cc(Oc2ccccc2)ncn1`, the growth was -78% (active).
In the case of `O=C(CCc1nnc2sc(Cc3ccccc3Cl)nn12)c1nc2ncccc2[nH]1`, the growth is 97.1%.
For `O=NN(Cc1cccnc1)C(=O)NC1CCCCC1`, the growth is 109%.
With `CN(C)/C=C1\SC(=Nc2ccc(Cl)cc2)NC1=O`, the growth is 106%.
The same measure, in the same setting: in the case of `CCOC(=O)c1cc2c(n1Cc1ccccc1)-c1oncc1CCC2` it was 56.1%; in that of `O=C(c1ccccc1)N(C(=S)NCCc1ccc(Cl)cc1)c1ccccc1`, 52.3%; in that of `COc1cccc(/C=C/C(=O)c2c(C)nc3ccccc3c2/C=C/c2ccccc2)c1OC`, 26.6%.
As to `CCOC(=O)c1cc2c(n1Cc1cccc(OC)c1)-c1oncc1CCC2`, the growth is 27.1%.
In the case of `COc1ccc(OC)c(NC(=O)/C(C#N)=C/c2ccco2)c1`, the growth is 95.5%.
Consider `CCc1ccc(CNCC(O)c2ccccc2)cc1` (stereo not given), for which the growth is 72.5%.
Take `CC/C=C\C[C@H](O)C/C=C1/C(=O)C=C[C@@H]1C/C=C\CCCC(=O)OCCS(=O)(=O)c1ccccc1`: the growth is 25.6%.
On to `O=C1c2cc(Br)ccc2Oc2cc([N+](=O)[O-])ccc2N1c1ccc(I)cc1F`, for which the growth is 100%.
Still for that read-out and setting: then `COc1ccc(/C=C/C(=O)c2c(C)nc3ccccc3c2/C=C/c2ccccc2)cc1O`, with 35.6%; and `COc1ccc(-c2nc(N3CCN(C(=O)C4CCCCC4)CC3)c3c4c(sc3n2)CCCC4)cc1`, with -46.4% (active); and `O=c1oc2ccc(F)cc2c(=O)n1-c1ccc(Cl)cc1F`, with 2.07% (active).
Consider `COc1cc(C(=O)Nc2ccc(-c3nc4ccccc4[nH]3)cc2)cc(OC)c1OC`, for which the growth was 33.8%.
On the same count and under the same terms, then `O=c1oc2ccc(Cl)cc2c(=O)n1-c1ccc(I)cc1F`, with -18.3% (active); and `CCC1=C[C@@H]2CN(C1)Cc1c([nH]c3ccccc13)[C@@](C(=O)OC)(c1cc3c(cc1OC)N(C)[C@H]1[C@@](O)(C(=O)OC)[C@H](OC(C)=O)[C@]4(CC)[C@@H]5C[C@@H]5CN5CC[C@]31[C@@H]54)C2`, with 5.74% (active).
On the same count and under the same terms, in the case of `O=c1oc2ccc(F)cc2c(=O)n1-c1ccc(I)cc1F` it was -0.975% (active); in that of `COc1ccc(C2C3=C(COC3=O)N(CCO)c3cc4c(cc32)CCC4)cc1OC` (stereo not given), -8.65% (active); in that of `O=c1oc2ccc(I)cc2c(=O)n1-c1ccc(Cl)cc1F`, 1.77% (active).
Turning to `O=C1OC(c2ccccc2)(c2ccccc2)c2ccsc21`, the growth is 99.1%.
As for `O=c1oc2ccc(-c3ccc(F)cc3F)cc2c(=O)n1-c1cccc(C(F)(F)F)c1`, the growth was 3.37% (active).
Turning to `Cn1nc(C(C)(C)C)cc1NC(=O)Cc1ccc(/C=C2\C(=O)Nc3ccccc32)cc1`, the growth is 21.7%.
For the compound `Cc1ccc(Nc2nc(N)c3ccccc3n2)cc1Cl`, the growth is 56%.
In the case of `O=C(c1ccccc1)N(CCc1ccc(Cl)cc1)C(=S)N(C(=O)c1ccccc1)c1ccccc1`, the growth is 56.5%.
The same measure, in the same setting: then `O=C(COc1cc(O)c2c(=O)cc(-c3ccccc3)oc2c1)Nc1ccccc1`, with 86.5%; and `O=C1c2cc(I)ccc2Oc2cc([N+](=O)[O-])ccc2N1c1ccc(Cl)cc1F`, with 81.2%.
Same read-out and setting: in the case of `Nc1ccc(-c2nn3c(CCC(=O)c4nc5ncccc5[nH]4)nnc3s2)c(O)c1` it was 98.5%.
On the same count and under the same terms, in the case of `COc1c(B(O)O)cccc1-c1nc2ccc3[nH]ncc3c2c2c1C1CCC2C1` (stereo not given) it was 25.3%; in that of `Oc1c(CN2CCN(c3ccccc3F)CC2)cc(Br)c2cccnc12`, 0.135% (active).
As for `O=C(Nc1ccc(F)cc1F)c1cc(Br)ccc1O`, the growth was -0.56% (active).
Consider `O=C(Nc1ccc(N2CCNCC2)cn1)c1[nH]ncc1Nc1ncnc2sccc12`, for which the growth was 57.3%.
For the compound `O=C1c2ccc3c4c(ccc(c24)C(=O)N1CCCCO)C(=O)N(CCCCO)C3=O`, the growth was 95.3%.
The same measure, in the same setting: then `CC[C@]1(O)C[C@@H]2CN(CCc3c([nH]c4ccccc34)[C@@](C(=O)OC)(c3cc4c(cc3OC)N(C)[C@H]3[C@@](O)(C(=O)OC)[C@H](OC(=O)CCCBr)[C@]5(CC)C=CCN6CC[C@]43[C@@H]65)C2)C1`, with 7.23% (active); and `Nc1ncnc(N)c1NC(=O)c1ccc(OCc2ccccc2)cc1`, with 104%; and `O=c1oc2ccc(Cl)cc2c(=O)n1-c1ccc(F)cc1F`, with 5.64% (active).
